Screens as filed in PubChem.
HT1080 IDH1KD tx – HT-1080 IDH1 knockdown cell toxicity (counter line); HT-1080 IDH1 knockdown viability, ATP luminescence, 48 h; Potency, µM (top dose mostly 46.1 µM), usual class: cytotoxic; 360,000 tested, 2% active; AID 686971
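Viability of IDH1-knockdown HT-1080 fibrosarcoma cells was assessed by CellTiter-Glo after 48 h at 37 °C with titrated compound; concentration-effect curves were classified by fit quality and response size.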
HT1080NT lethal – kills 2HG-producing HT-1080-NT fibrosarcoma cells | HT-1080-NT fibrosarcoma viability, CellTiter-Glo ATP luminescence, 48 h | Potency, µM (highest dose often 46.1 µM), usual class: cytotoxic | 360,000 tested, 1.6% active;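 note: NT is the 2HG producing partner of a matched IDH1 knockdown line; nearly all actives have a fitted effect of over 55% in size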
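Compounds were tested in concentration-response format on HT-1080-NT cells for 48 hours at 37 degrees C. Cell viability came from CellTiter-Glo luminescence; curves were classified by r2, response magnitude and activity.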
SW480 rerep – inducers of DNA re-replication in SW480 colon cancer cells | SW480 DNA re-replication, Hoechst DNA content imaging, 48 h | Potency, µM (titrated, usually from 46.1 µM), hits mostly activators | 340,000 tested, 1.8% active | AID 624297; note: nearly all actives have a fitted effect of over 55% in size
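SW480 cells exposed to compounds for 48 hr at 37 C, 5% CO2, then Hoechst-stained 40 min. Nuclear DNA content imaged by fluorescence scanning (405 nm excitation, 500-530 nm emission); re-replication scored as increased high-intensity nuclei.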
MCF10A rereplic – DNA re-replication induction in MCF 10a cells; MCF 10A DNA re-replication, Hoechst nuclear intensity, 48 h; Potency, µM (titrated, usually from 46.1 µM), usual class: activators; 350,000 tested, 2.9% active; AID 624296; note: nearly all actives have a fitted effect of over 50% in size
KB-3-1 cytotox – KB-3-1 parental cell cytotoxicity; 400,000 tested, 1.4% active; KB-3-1 viability, CellTiter-Glo ATP luminescence, 72 h; AID 1347075; Potency, µM (series often up to 46.1 µM), actives largely listed as cytotoxic; note: nearly all actives have a fitted effect of over 60% in size
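72 h, 37 °C compound treatment of KB-3-1 parental cells; CellTiter-Glo added, 10 min, luminescence read. Data corrected against DMSO-only plates and normalized before curve fitting.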
KB-V1 MDR tox – KB-V1 MDR subline cytotoxicity. KB-V1 MDR cells viability, CellTiter-Glo, 72 h. Potency, µM (highest dose often 46.1 µM), actives largely listed as cytotoxic. 400,000 tested, 3.4% active; note: nearly all actives have a fitted effect of over 60% in size
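Luminescent ATP read-out (CellTiter-Glo, 10 min) measures survival of drug-selected KB-V1 MDR cells after 72 h, 37 degrees C compound exposure. Medium: phenol-red-free DMEM, 10% FBS. Values from fitted concentration-response curves.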
Of the large screens only hits and unclear results are named; the others gave an inactive call. In the library only some 8% were active in any assay of this set; here they are far more common. Calls come from the whole dose curve; as a rule, active = well fitted curve in the direction sought with a large enough effect; inconclusive = small, poorly fitted or top-dose-only effect, or another doubt; inactive = no such curve, though single readings can be large; an effect the other way counts as inactive or inconclusive.

NCCOc1ccc(C23CC4CC(CC(C4)C2)C3)cc1	HT1080 IDH1KD tx inconclusive, MCF10A rereplic 4.1µM, KB-3-1 cytotox inconclusive, KB-V1 MDR tox inconclusive
N#Cc1c(-c2ccccc2)c(-c2ccccc2)n(Cc2ccco2)c1NC(=O)c1cccs1	KB-V1 MDR tox 5.6µM
O=C(Cc1cccs1)Nc1nc(-c2ccc(F)c(F)c2)cs1	KB-3-1 cytotox inconclusive, KB-V1 MDR tox inconclusive
CCc1ccccc1N(CC)C(=O)C1CCN(c2ncnc3c2nc2n3CCCCC2)CC1	HT1080 IDH1KD tx inconclusive, SW480 rerep inconclusive, MCF10A rereplic 23µM, KB-3-1 cytotox inconclusive, KB-V1 MDR tox inconclusive
COCCn1c(C)cc(/C=C(\C#N)C(=O)OC(C)C(=O)Nc2ccc(NC(C)=O)cc2)c1C (configuration not stated)	SW480 rerep 18µM, MCF10A rereplic inconclusive
COC(=O)c1ccccc1NC(=O)N1CCCC1	KB-V1 MDR tox inconclusive
Cc1ccc(C(=O)N/C(=C\c2ccco2)C(=O)NCCN2CCCCC2)cc1C	none
COc1ccc(C(=O)NCCN(C)C)c2nc3ccccc3cc12	HT1080 IDH1KD tx 21µM, HT1080NT lethal inconclusive, SW480 rerep inconclusive, KB-3-1 cytotox inconclusive, KB-V1 MDR tox 8.2µM
CC1(C)CC(=O)C2=C(C1)NC1=C(C(=O)c3ccccc31)C2c1ccc(O)cc1 (configuration not stated)	none
Cc1cc(/C=N/NC(=O)c2ccc(CN3CCOCC3)cc2)c(C)n1-c1ccccc1	KB-V1 MDR tox 16.4µM
O=C1NC[C@@H](CCCCN2CCN(CCC3CCCCC3)C(=O)C2=O)N(Cc2ccccc2)C1=O	none (no result: SW480 rerep, MCF10A rereplic)
CCOc1ccc(C(=O)COC(=O)Cc2n[nH]c(=O)c3ccccc23)cc1	HT1080 IDH1KD tx 5.2µM, HT1080NT lethal 6.5µM, SW480 rerep 2.6µM, MCF10A rereplic 1.6µM, KB-3-1 cytotox 4.1µM, KB-V1 MDR tox 4.6µM
COc1cc(C2Oc3cc(C4Oc5cc(O)cc(O)c5C(=O)C4O)ccc3OC2CO)ccc1O (configuration not stated)	HT1080 IDH1KD tx inconclusive, MCF10A rereplic 26µM
Cn1c(SCC(=O)Nc2cccc(C(=O)O)c2)nnc1-c1cc2cc(Br)ccc2o1	none
CC1=NN(c2ccc(F)cc2)C(=O)C1C(c1cccc(O)c1)c1c(C)[nH]n(-c2ccc(F)cc2)c1=O (configuration not stated)	HT1080NT lethal inconclusive, MCF10A rereplic inconclusive
CSc1ccc(CN2CCC(N3CC(C)OC(C)C3)CC2)cc1 (configuration not stated)	MCF10A rereplic inconclusive
O=C(N/N=C/c1ccc(O)cc1)c1cc(-c2ccccc2)nc2ccccc12	MCF10A rereplic inconclusive, KB-3-1 cytotox inconclusive
CCN1CCN(c2nc3ccccc3nc2C(C#N)S(=O)(=O)c2ccc(C)cc2)CC1 (configuration not stated)	KB-3-1 cytotox inconclusive
CC(=O)c1sc(-c2ccccc2)cc1N	KB-V1 MDR tox inconclusive
Cc1ccc(N2CC(C(=O)Nc3ccccc3C(=O)NC3CCCCC3)CC2=O)cc1 (configuration not stated)	KB-V1 MDR tox 3.66µM
Cc1ccc(/C=N/NC(=O)c2n[nH]c3c2CCCC3)cc1	HT1080 IDH1KD tx 0.13µM, HT1080NT lethal 0.16µM, SW480 rerep 0.73µM, MCF10A rereplic inconclusive, KB-3-1 cytotox inconclusive, KB-V1 MDR tox 1.2µM
COc1ccc(S(=O)(=O)N2CCOCC2)cc1NC(=O)C1CCCCN1S(=O)(=O)c1ccccc1 (configuration not stated)	none
Cc1cccc(COCC(Cc2ccccc2)N2CCN(C(=O)c3cccc(Cl)c3)CCC2=O)c1 (configuration not stated)	SW480 rerep inconclusive
CCCCN1CN(S(=O)(=O)c2ccc(OC)cc2)c2nc3ccccc3nc21	none
Cc1ccc(NC(=O)C2CCCN2S(=O)(=O)c2ccc3c(c2)CCCC(=O)N3)cc1Cl (configuration not stated)	none (no result: HT1080 IDH1KD tx, HT1080NT lethal, SW480 rerep, MCF10A rereplic)
Nc1c(N(CCC2=CCCCC2)C(=O)COc2ccc(F)cc2)c(=O)[nH]c(=O)n1Cc1ccccc1	HT1080 IDH1KD tx inconclusive, HT1080NT lethal inconclusive, MCF10A rereplic 16µM, KB-3-1 cytotox inconclusive
Cc1csc(/C(C#N)=N/O)n1	KB-V1 MDR tox inconclusive
O=C(/C=C/c1cn(-c2ccccc2)nc1-c1cccnc1)c1ccco1	HT1080 IDH1KD tx inconclusive, HT1080NT lethal inconclusive, SW480 rerep inconclusive, MCF10A rereplic inconclusive, KB-3-1 cytotox inconclusive, KB-V1 MDR tox 21µM
COC(=O)Cc1cc(=O)oc2cc(O)ccc12	SW480 rerep 18µM, MCF10A rereplic 16µM
Cc1ccc(S(=O)(=O)N(C)C)cc1NC(=O)COc1ccccc1C(=O)Nc1ccccc1	KB-V1 MDR tox inconclusive
C=CCNC(=O)/C(C#N)=C/c1ccccc1[N+](=O)[O-]	SW480 rerep inconclusive
COC(=O)c1ccc(COc2cccc3c2CCN(Cc2ccccc2)C3=O)o1	MCF10A rereplic inconclusive, KB-V1 MDR tox inconclusive
CCc1ccc(CN(C)C(=O)CCc2nc3ccccc3n(-c3ccc(OC)cc3)c2=O)cc1	HT1080 IDH1KD tx 15µM, SW480 rerep inconclusive, MCF10A rereplic inconclusive, KB-V1 MDR tox 12µM
COc1cccc(/C=N/NC(=O)c2oc3nc(-c4ccccc4)cc(-c4ccco4)c3c2N)c1	SW480 rerep inconclusive, MCF10A rereplic inconclusive
CC(C)c1ccccc1NC(=O)COC(=O)c1c2c(nc3ccccc13)CCN(Cc1ccccc1)C2	HT1080 IDH1KD tx inconclusive, HT1080NT lethal inconclusive, MCF10A rereplic inconclusive, KB-3-1 cytotox inconclusive, KB-V1 MDR tox inconclusive
CC(C)(C)C1CCC2(CC1)NC(=S)N(c1ccccc1)N2 (configuration not stated)	HT1080 IDH1KD tx 5.8µM, HT1080NT lethal inconclusive, MCF10A rereplic inconclusive, KB-3-1 cytotox inconclusive
O=C(CSc1nc(-c2ccccc2)cc(=O)[nH]1)Nc1ccccc1	none
